Test results: PubChem BioAssay AID504332 (National Center for Advancing Translational Sciences (NCATS), 2011)
About 31,000 (8.9%) of roughly 350,000 compounds were called active. Inconclusive results (about 15%) are left out. Calls come from the whole dose curve; as a rule, active = well fitted inhibition curve with a large enough effect; inconclusive = small, poorly fitted or top-dose-only effect; inactive = no such curve, though single readings can be large or run the other way. The entries come from a sample that favours actives as a whole.

These molecules were tested against Histone-lysine N-methyltransferase EHMT2 (Homo sapiens) (UniProt Q96KQ7) (assay: qHTS Assay for Inhibitors of Histone Lysine Methyltransferase G9a). Conditions: G9a H3K9 monomethylation, AlphaScreen, 2 h; series mostly up to 59 µM.
Outline: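 G9a (20 nM) was preincubated 15 min with compound, then reacted 2 h at room temperature with 500 nM biotin-H3K9 peptide and 20 µM SAM. Monomethyl-H3K9 detected by AlphaScreen using anti-H3K9me1 antibody.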
% is set by controls: 0 for no effect and ±100 for the full control effect; potency is the fitted concentration of half-maximal effect.
Note: nearly all actives have a fitted effect of over 75% in size.

Chain of Histone-lysine N-methyltransferase EHMT2 (Homo sapiens) (Q96KQ7 913-1193 limits assumed): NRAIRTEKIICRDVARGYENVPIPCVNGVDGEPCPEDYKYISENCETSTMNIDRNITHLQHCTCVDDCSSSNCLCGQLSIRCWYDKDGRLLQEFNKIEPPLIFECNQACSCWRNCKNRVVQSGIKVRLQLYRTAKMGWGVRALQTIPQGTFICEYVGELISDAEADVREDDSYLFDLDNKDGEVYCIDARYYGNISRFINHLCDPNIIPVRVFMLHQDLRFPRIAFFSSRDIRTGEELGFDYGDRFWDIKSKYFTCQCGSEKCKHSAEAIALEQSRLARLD

Potency, inactive:
CN1CCN(c2ncc3c(n2)CC(c2ccccc2F)CC3=O)CC1 (stereo unspecified)
Cc1cccc(OCC(=O)NC2CC(C)(C)NC(C)(C)C2)c1
COc1cccc(NS(=O)(=O)c2ccc(-c3coc(C)n3)cc2)c1
CCN(CCCNC(=O)c1cc(Nc2ccc(OC)cc2)nc2ccccc12)c1cccc(C)c1
O=C(CN1C(=O)CCC1=O)Nc1ccc(S(=O)(=O)N2CCOCC2)cc1
Cc1ccc(OCCSc2nc(-c3cccs3)nc3cc(=O)[nH]n23)cc1Cl
CC(=O)c1ccc(NC(=O)C(C)NCc2ccc(Cl)cc2)cc1 (stereo unspecified)
O=C(/C=C/c1ccc([N+](=O)[O-])o1)NNC(=O)c1ccc(F)cc1
CC1(C)SC2c3ccccc3C(=O)N2[C@@H]1C(=O)NCc1ccco1 (stereo partly specified)
CCOc1ccc(C(=O)c2cn(Cc3ccc(F)cc3)c3ccc(F)cc3c2=O)cc1
O=C(NCc1ccc2c(c1)OCO2)c1ccc(Cl)s1
Cc1ccccc1CN1CCC(C(=O)Nc2ccc(Oc3cccnc3)cc2)CC1
Cc1cc(OC(C)C(=O)Nc2sc3c(c2C(N)=O)CCCC3)ccc1Cl (stereo unspecified)
COCCOC(=O)C1=C(C)NC(=O)NC1c1ccc(Cl)cc1 (stereo unspecified)
O=C(CN1C(=O)NC2(CCCCC2)C1=O)NCCc1c[nH]c2ccccc12
CCOC(=O)c1cc2ccccc2n1CC(=O)c1ccccc1
O=C(C1Cc2ccccc2CN1C(=O)c1ccco1)N1CCN(c2ccccc2)CC1 (stereo unspecified)
Cc1ccc(Cl)cc1N(C)C(=O)Cn1nc(Cc2cccnc2)c2ccccc2c1=O
CCC(=O)Nc1cccc(NC(=O)CSc2nnc(-c3ccc(NS(C)(=O)=O)cc3)n2C)c1
c1cnc(N2CCN(c3ccc4ccccc4n3)CC2)nc1
Cc1cc(C)c2oc(C(=O)Nc3ccc(S(=O)(=O)N(C)c4ccccc4)cc3)cc(=O)c2c1
Cc1cccc(OP(=O)(Nc2c(C)n(C)n(-c3ccccc3)c2=O)Oc2cccc(C)c2)c1
CCCN(CCC)CCCNC(=O)Cn1cc2c(n1)-c1c(oc(C(=O)N3CCCC3)c1C)CC2
CC(C)(C)SCCNC(=O)c1cccc([N+](=O)[O-])c1
O=C(/C=C/Nc1ccccc1OC(F)(F)F)C(F)(F)F
COc1cc(Cl)c(C)cc1Nc1nnc(-n2nc(C)cc2C)c2ccccc12
Cc1ccc(N2CC(NC(=O)Cc3cccs3)CC2=O)cc1 (stereo unspecified)
CCOC(=O)c1ccc(CSc2nnc3cc(C)c4ccccc4n23)cc1
CC(=O)Nc1cccc(NC(=O)CSc2cn(CC(=O)N3CCCC3)c3ccccc23)c1
Cc1ccc(CCNC(=O)c2ccc3c(c2)N(Cc2cc(C)ccc2C)C(=O)c2ccccc2S3=O)cc1 (stereo unspecified)
COc1ccccc1CNC(=O)CCCn1c(=O)c2ccccc2n(CC(=O)Nc2ccc(C)cc2Cl)c1=O
COC(=O)c1cc(S(=O)(=O)N2CCN(c3cc(Cl)ccc3C)CC2)c[nH]1
O=C(CN1CCCCC1)Nc1ccccc1C(=O)NC1CC1
CN(C(=O)CN(CCO)CC(=O)N(C)C(C)(C)Cc1ccccc1)C(C)(C)Cc1ccccc1
Cc1ccc(-c2nn(-c3ccc(F)cc3)cc2C(=O)NCC(c2cccs2)N2CCOCC2)cc1 (stereo unspecified)
O=C(OCCN=C1NS(=O)(=O)c2ccccc21)c1cccc([N+](=O)[O-])c1
COc1ccc(NC(=O)C(c2ccccc2)N2Cc3ccccc3C2=O)cc1 (stereo unspecified)

Potency, active:
CC1Cc2ccccc2N1S(=O)(=O)c1cccc(C(=O)NCC(c2ccco2)N2CCCC2)c1 (stereo unspecified) 39.8 µM
Cc1ccc([N+](=O)[O-])c(OCCCNCC(C)O)c1 (stereo unspecified) 12.6 µM
Cc1ccc(N2C(=O)CC(Nc3cccc4ccccc34)C2=O)cc1 (stereo unspecified) 14.1 µM
CN(C)CCCN(C(=O)COc1ccccc1)c1nc2c(Cl)cccc2s1 31.6 µM
CCC(c1nnnn1Cc1ccco1)N(Cc1cc2cc(OC)ccc2[nH]c1=O)C1CCCCC1 (stereo unspecified) 3.16 µM
CC(C)c1ccc(NC(=S)NNc2ccc(Cl)c(C(=O)O)c2)cc1 10 µM
Cc1ccc(Nc2nc(-c3ccc(O)cc3O)cs2)nc1 10 µM
Cc1ccc(C2NC(C(=O)O)CS2)cc1 (stereo unspecified) 31.6 µM
Cc1nn(-c2ccccc2)c(Cl)c1/C=C/C(=O)c1ccc(O)cc1 15.8 µM
Nc1ccc2nc3c(=O)[nH]c(=S)[nH]c3nc2c1 10 µM
COc1ccc(S(=O)(=O)c2c[nH]c(=S)[nH]c2=O)cc1Cl 79.4 µM
Nc1ncnc2c1c(I)cn2[C@@H]1C[C@H](N)[C@@H](O)[C@H]1O 6.7 µM

activity, negative = inhibition, inactive:
Cc1sc2ncnc(SCC(=O)Nc3ccc(CN4CCCC4)cc3)c2c1C 10.2% [at 12.7 µM]
COc1cc2c(cc1OC)C(C(=O)Nc1cc(C)c(OC)c(C)c1)CC(=O)N2 (stereo unspecified) 17.9% [at 102 µM]
CCN(CC)c1ccc(S(=O)(=O)N2CCCCC2)cc1NC(=O)C1=COCCO1 -30.4% [at 102 µM]
CC(=O)c1sc(NC(=O)CCN2C(=O)C3CC=CCC3C2=O)nc1-c1ccccc1 (stereo unspecified) -8.89% [at 2.33 µM]
CC(CC(=O)N1CCN(c2ccccc2)CC1)S(=O)(=O)c1ccc2c(c1)NC(=O)CS2 (stereo unspecified) -15.8% [at 102 µM]
COc1cc(OC)c(NC(=O)C2CCCN2C(=O)OCc2ccccc2)cc1Cl (stereo unspecified) 16.8% [at 102 µM]
CN=C1S/C(=C\c2ccc(Sc3ccc(Cl)cc3)o2)C(=O)N1C 0.554% [at 102 µM]
Cn1c(N)c(C(=O)COC(=O)COc2ccc(Cl)cc2)c(=O)n(C)c1=O 17.9% [at 12.7 µM]
O=C(c1ccc(F)cc1)N1CCCC(C(=O)N2CCCCC2)C1 (stereo unspecified) 67.9% [at 102 µM]
Cc1cc(OC(=O)c2ccccc2)c([N+](=O)[O-])c(=O)[nH]1 -32.9% [at 102 µM]
CCCCN(C(=O)C1=NN(c2cc(C)ccc2C)C(=O)CC1)c1c(N)n(CCC)c(=O)[nH]c1=O -9.41% [at 12.7 µM]
O=C(COC(=O)CCc1ccc(S(=O)(=O)N2CCOCC2)cc1)Nc1cccc(Cl)c1 3.71% [at 102 µM]
